Here are results for 12 compounds from PubChem BioAssay (NCI).

Among the test systems are NCI-H23 lung; NCI-H226 lung; NCI-H322M lung; HOP-62 NSCLC; NCI-H460 lung; HOP-92 NSCLC; NCI-H522 lung; A549/ATCC NSCLC; 786-0 renal; COLO 205 colon.
Assay in all cases: NCI-60 one-dose screen, 48 h (100 = growth as untreated, 0 = no growth, -100 = all killed)
Common to all, as to conditions: 10 µM

Compounds without any hit were thinned out: in the full panel of roughly 83,000, 20% have a hit.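 Interpretation: 100, growth as untreated; towards 0, rising growth inhibition; 0, no net growth; 0 to -100, cell death. Compounds scoring below 10 were considered active.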 A number with no mark means an inactive call. Calls of active or inactive are those of the source.

Turning to `Cc1nc2scc(-c3ccc(Cl)cc3)n2c(=O)c1CCN1CCOCC1`, the growth in the assay with NCI-H23 lung was 101%; in the assay on NCI-H226 lung it was 94.6%; in the assay on NCI-H322M lung it was 89.7%; with HOP-62 NSCLC, 89%; in the assay with NCI-H460 lung, 107%; in the assay on HOP-92 NSCLC, 81.6%. The growth in the assay on NCI-H522 lung is 86.8%; in the assay on A549/ATCC NSCLC it was 99.6%; with 786-0 renal, 98.8%; in the assay on COLO 205 colon it was 99.9%.

With `CS(=O)(=O)Nc1ccc([N+](=O)[O-])cc1Oc1ccccc1`, the growth in the assay with NCI-H23 lung is 92.6%; in the assay on NCI-H226 lung it was 96%; in the assay with NCI-H322M lung, 103%; with HOP-62 NSCLC, 93%; in the assay with NCI-H460 lung, 102%; in the assay with HOP-92 NSCLC, 51.8%. Besides, the growth is 92.6% with NCI-H522 lung, 89.3% with A549/ATCC NSCLC, 98.4% in the assay on 786-0 renal and 99.7% in the assay on COLO 205 colon.

Turning to `CCN1CCN(c2ccc(Nc3ncnc4c3nnn4CCc3cc(OC)cc(OC)c3)cc2)CC1`, the growth in the assay with NCI-H23 lung is 88.8%; in the assay on NCI-H226 lung, 85.8%; with NCI-H322M lung, 95.6%; in the assay with HOP-62 NSCLC, 99.4%; in the assay on NCI-H460 lung, 106%; with HOP-92 NSCLC it was 89.6%. Besides, the growth with NCI-H522 lung is 96.1%; with A549/ATCC NSCLC it was 95.5%; with 786-0 renal it was 99.6%; in the assay on COLO 205 colon, 89.3%.

For the compound `NC1CCC(Nc2nc(NCc3cc(Cl)ccc3O)c3ncn(C4CCCC4)c3n2)CC1` (stereo not given), the growth in the assay with NCI-H23 lung was -49.1% (active); in the assay on NCI-H226 lung, -6.72% (active); with NCI-H322M lung, 10.9%; in the assay on HOP-62 NSCLC, -18% (active); in the assay with NCI-H460 lung, 0.39% (active); with HOP-92 NSCLC it was -18.1% (active). The growth was -50.2% (active) in the assay with NCI-H522 lung, -4.99% (active) with A549/ATCC NSCLC, -11.3% (active) in the assay with 786-0 renal and -63.1% (active) with COLO 205 colon.

As for `c1ccc(CC(NCCNC(Cc2ccccc2)c2ccccc2)c2ccccc2)cc1` (stereo not given), the growth in the assay with NCI-H23 lung was 25%; in the assay with NCI-H226 lung it was 38%; in the assay on NCI-H322M lung, 66.2%; in the assay with HOP-62 NSCLC, 61.1%; in the assay with NCI-H460 lung, -13.9% (active); in the assay on HOP-92 NSCLC it was -9.41% (active). The growth in the assay on NCI-H522 lung is -40.5% (active); with A549/ATCC NSCLC, 36.8%; in the assay with 786-0 renal, 35.9%; with COLO 205 colon, -59.5% (active).

For `O=C(COc1ccc(Cl)cc1Cl)Oc1coc(CSc2nc3ccccc3s2)cc1=O`, the growth was 94.5% in the assay with NCI-H23 lung; 93.8% in the assay on NCI-H226 lung; 114% with NCI-H322M lung; 107% with HOP-62 NSCLC; 101% with NCI-H460 lung; 110% in the assay on HOP-92 NSCLC. The growth in the assay with NCI-H522 lung is 74.8%; with A549/ATCC NSCLC, 27.8%; in the assay with 786-0 renal, 113%; in the assay with COLO 205 colon it was 114%.

Consider `COc1cc(C2C=C(c3ccc(Cl)c(Cl)c3)N=C3SC(C)=CN32)cc(OC)c1OC` (stereo not given), for which the growth in the assay on NCI-H23 lung was 79.5%; in the assay on NCI-H226 lung, 50.5%; with NCI-H322M lung, 81.8%; in the assay with HOP-62 NSCLC, 91.1%; in the assay on NCI-H460 lung, 77.5%; with HOP-92 NSCLC, 81.9%. Moreover, the growth was 57.2% with NCI-H522 lung, 83.8% in the assay on A549/ATCC NSCLC, 85.6% in the assay on 786-0 renal and 81.3% in the assay with COLO 205 colon.

Take `Cc1ccc(/C=C2\CN(Cc3cn(CCNc4ccnc5cc(Cl)ccc45)nn3)C/C(=C\c3ccc(C)cc3)C2=O)cc1`: the growth in the assay on NCI-H23 lung is -26.8% (active); with NCI-H226 lung, -66.9% (active); with NCI-H322M lung, 5.6% (active); in the assay on HOP-62 NSCLC it was -64.5% (active); with NCI-H460 lung, -51% (active); in the assay on HOP-92 NSCLC, -42.6% (active). Also, the growth with NCI-H522 lung was -49.5% (active); with A549/ATCC NSCLC it was -17.2% (active); with 786-0 renal, -36% (active); with COLO 205 colon it was -66.7% (active).

Turning to `CC(=O)[C@H]1CC[C@H]2[C@@H]3CC[C@@H]4CC=C(C=O)C[C@]4(C)[C@H]3CC[C@]12C`, the growth was 92.7% in the assay with NCI-H23 lung; 99.4% with NCI-H226 lung; 97.6% with NCI-H322M lung; 122% in the assay with HOP-62 NSCLC; 103% in the assay on NCI-H460 lung; 68.1% in the assay with HOP-92 NSCLC. Also, the growth in the assay with NCI-H522 lung was 82.5%; with A549/ATCC NSCLC, 92.4%; in the assay with 786-0 renal, 93.2%; in the assay with COLO 205 colon, 105%.

Take `CCCCN(CCCC)c1ccc(C(=NC(C)CCCN(CC)CC)c2ccc(N(C)C)cc2)cc1` (stereo not given): the growth in the assay on NCI-H23 lung was -60.3% (active); with NCI-H226 lung, -34.9% (active); in the assay with NCI-H322M lung, -14.2% (active); in the assay with HOP-62 NSCLC, -80.4% (active); in the assay on NCI-H460 lung, -76.9% (active); in the assay with HOP-92 NSCLC, -45.5% (active). The growth with NCI-H522 lung is -66.8% (active); in the assay with A549/ATCC NSCLC it was -16.4% (active); with 786-0 renal, -86.4% (active); in the assay with COLO 205 colon it was -88.4% (active).

For the compound `CC1(C)CCc2cc(-c3ccn(S(=O)(=O)c4ccc(Cl)cc4)n3)ccc2O1`, the growth with NCI-H23 lung was 65.5%; with NCI-H226 lung, 74.4%; in the assay with NCI-H322M lung, 94.2%; in the assay on HOP-62 NSCLC, 92.9%; with NCI-H460 lung it was 73.8%; in the assay with HOP-92 NSCLC, 8% (active). In addition, the growth in the assay on NCI-H522 lung is 66.2%; in the assay on A549/ATCC NSCLC, 67.4%; with 786-0 renal, 71.4%; with COLO 205 colon, 117%.

For `O=C1/C(=C/c2ccc(O)cc2)Oc2ccc(Cl)cc21`, the growth in the assay on NCI-H23 lung was 71.4%; with NCI-H226 lung, 68.8%; in the assay on NCI-H322M lung, 82.8%; with HOP-62 NSCLC, 85.6%; in the assay with NCI-H460 lung, 79.6%; in the assay with HOP-92 NSCLC, 67.1%. In addition, the growth is -65% (active) in the assay on NCI-H522 lung, 79.7% in the assay on A549/ATCC NSCLC, 71.4% with 786-0 renal and 109% with COLO 205 colon.
